According to PubChem BioAssay (NCI):
Compounds without any hit were thinned out: in the full panel of roughly 83,000, 20% have a hit.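 Step 1: grow cells in 96-well plates. Step 2: add test compound at a single concentration. Step 3: incubate 48 h. Step 4: record percent growth.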 Activity calls are given as the source filed them. *1 amine or outer side, *2 acyl side, *3 side chain or, on linkers, in order; H or OH if unused. Where a SMILES comes first, the peptide text is derived from it. Bridges are numbered along the chain shown (N, C = ends). Roman numbers before positions name the chains, in order. [ ]: non-standard residue; d: D form. Actinocin(1to9) = Cc1c2oc3c(C)ccc(C(=O)[*:2])c3nc-2c(C(=O)[*:1])c(N)c1=O; NMeV = CN[CH](C(=O)O)C(C)C; Sar = CNCC(=O)O

tested on: ACHN renal; assay: NCI-60 one-dose screen, 48 h (100 = growth as untreated, 0 = no growth, -100 = all killed); settings: 10 µM unless noted
Procedure: Growth inhibition of the ACHN human tumor cell line is measured as a screen for anti-cancer activity. Cells are grown in 96 well plates and exposed to the test compound for 48 hours. Compounds are tested at a single concentration, which is 10^-5 M for most compounds. The reported endpoint is percent growth (GI% or GIPRCNT), where numbers from 0 - 100% represent growth inhibition, and numbers from -100% - 0 represent cell death. For example, a value of 40 represents 60% growth inhibition. A value of 0 means no net growth occurred over the course of the experiment. A value of -40 indicates 40% of cells at the beginning of the experiment died by the end of the experiment. A value of -100 means all cells are dead at the end of the experiment.
NCI-60 Human Tumor Cell Lines Screen was performed using the standard one-dose NCI protocol, which is described in more detail at https://dtp.cancer.gov/discovery_development/nci-60/default.htm.
Compounds with GIPRCNT values below 10 were considered active. Activity score was based on GIPRCNT using the following formula: […]
Score is 0 for GIPRCNT values of 100 or above, 50 for GIPRCNT values of 0, and 100 for GIPRCNT values of -100.

Question: How did the growth turn out when `OCCOSCCO` was run?
Answer: The growth was 91.2% (inactive).

Question: With `Oc1c(Cl)cc(Cl)cc1C(c1cc(Cl)cc(Cl)c1O)C(Cl)(Cl)Cl` as the molecule, how does the growth read?
Answer: The growth was -19.7% (active).

Question: With `CC1(C)CCCC2=C1C(=O)N(SC(Cl)(Cl)Cl)C2=O` as the molecule, how does the growth read?
Answer: The growth was 82.9% (inactive).

Question: Which growth does the source give for `O=C(Nc1ccc(Cl)c(Cl)c1)OCc1ccco1` here?
Answer: The growth was 32.5% (inactive).

Question: `CC(C)c1ccc(C(=O)OC2CCCC2)cc1` was tested. Which growth did it give?
Answer: Its growth is 99.5% (inactive).

Question: Which growth does the source give for `CN1CSC(=S)N(Cc2ccccc2)C1` here?
Answer: Its growth is 102% (inactive).

Question: How did the growth turn out when `CCOc1ccc(Nc2nc3c(s2)C(=O)c2ccccc2C3=O)cc1` was run?
Answer: The growth was 75.1% (inactive).

Question: For `CCc1oc2ccccc2c1C(=O)c1cc(Br)c(O)c(Br)c1`, which growth is on record?
Answer: The growth was 84.2% (inactive).

Question: For `Cc1ccc(N2C(=O)C=CC2=O)cc1`, which growth is on record?
Answer: Its growth is 68.1% (inactive).

Question: `COc1ccc(C(Cn2ccnc2)Sc2ccc(Cl)c(Cl)c2)cc1` (stereo not given) was tested. Which growth did it give?
Answer: The growth was 83.4% (inactive).

Question: For `CC1(C)N=c2cc3c(cc2N1c1ccc(Cl)cc1)=Nc1ccccc1N3c1ccc(Cl)cc1`, which growth is on record?
Answer: The growth was 40.2% (inactive).

Question: `CCCCCCCCCCCC1=NCCCN1CCCC` was tested. Which growth did it give?
Answer: The growth was 104% (inactive).

Question: How did the growth turn out when `O=C(CCl)N1c2ccccc2Sc2c1ccc1ccccc21` was run?
Answer: The growth was 78.7% (inactive).

Question: With `NC1=C(Br)C(=O)c2ncccc2C1=O` as the molecule, how does the growth read?
Answer: The growth was -7.81% (active).

Question: `C/C(=N/NC(N)=S)c1ccc(C)cc1` was tested. Which growth did it give?
Answer: The growth was 96.6% (inactive).

Question: For `CN(C)CCN(C)CC(C)(C)C(=O)/C=C/c1ccc(Cl)c(Cl)c1`, which growth is on record?
Answer: The growth was -100% [100 µM] (active).

Question: For `COc1ccc2nc3cc([N+](=O)[O-])ccc3c(NNc3ccccc3)c2c1`, which growth is on record?
Answer: Its growth is 68.7% (inactive).

Question: How did the growth turn out when `COC(=O)[C@]1(C)CCC[C@]2(C)c3ccc(C(C)C)cc3C(=O)[C@@H](Br)[C@@H]12` was run?
Answer: Its growth is 92.6% (inactive).

Question: For `O=[N+]([O-])c1ccc(C(Br)c2ccc([N+](=O)[O-])cc2)cc1`, which growth is on record?
Answer: Its growth is 98.3% (inactive).

Question: `Oc1c(C(Nc2ccccc2)c2ccccc2)ccc2cccnc12` (stereo not given) was tested. Which growth did it give?
Answer: The growth was 42.9% (inactive).

Question: With `NNc1ccc(Cl)cc1Cl` as the molecule, how does the growth read?
Answer: The growth was 54.7% (inactive).

Question: `COc1cc([C@@H]2c3cc4c(cc3[C@H](OC3OC5COC(c6ccccc6)OC5C(O)C3O)[C@H]3COC(=O)[C@H]23)OCO4)cc(OC)c1OC` (stereo not given in full) was tested. Which growth did it give?
Answer: Its growth is 32.6% (inactive).

Question: Which growth does the source give for `CCCCCCCCCCCCSC(=N)N` here?
Answer: The growth was -12.6% (active).

Question: `Oc1ccc2ccccc2c1N=Nc1ccccn1` was tested. Which growth did it give?
Answer: Its growth is 11.9% (inactive).

Question: Which growth does the source give for `O/N=C1\c2ccccc2-c2ccc(F)cc21` here?
Answer: Its growth is 87.1% (inactive).

Question: `Cc1ccc(Nc2ccc(O)c3c2C(=O)c2c(O)ccc(Nc4ccc(C)cc4)c2C3=O)cc1` was tested. Which growth did it give?
Answer: The growth was 100% (inactive).

Question: For `O=C(Nc1ccc(Cl)c(Cl)c1)Nc1ccccc1O`, which growth is on record?
Answer: Its growth is 76.5% (inactive).

Question: `C=C(C(N)=O)C(N)C(=O)O` (stereo not given) was tested. Which growth did it give?
Answer: The growth was 108% (inactive).

Question: `N#C/C(=N\Nc1ccc(Cl)cc1)C(=O)C1CC1` was tested. Which growth did it give?
Answer: Its growth is 69.1% (inactive).

Question: `CC(C)(C)c1ccc(CCO)cc1` was tested. Which growth did it give?
Answer: The growth was 107% (inactive).

Question: `CCC(C)C1NC(=O)C(NC(=O)c2c3nc4c(C(=O)NC5C(=O)NC(C(C)CC)C(=O)N6CCCC6C(=O)N(C)CC(=O)N(C)C(C(C)C)C(=O)OC5C)ccc(C)c4oc-3c(C)c(=O)c2N)C(C)OC(=O)C(C(C)C)N(C)C(=O)CN(C)C(=O)C2CCCN2C1=O` (stereo not given) (I: TIP[Sar][NMeV] / II: TIP[Sar][NMeV]; ester I:1-I:C, II:1-II:C; linker I:N-II:N via Actinocin(1to9); configuration not given here) was tested. Which growth did it give?
Answer: Its growth is -4.88% (active).

Question: `CN(Cc1ccccc1)c1ccc(SC#N)cc1` was tested. Which growth did it give?
Answer: The growth was 78.8% (inactive).

Question: For `CCN(CC)CCNc1ccc([N+](=O)[O-])c2sc3ccccc3c(=O)c12`, which growth is on record?
Answer: The growth was 6.41% (active).

Question: Which growth does the source give for `NC(=S)N/N=C/c1ncccc1O` here?
Answer: The growth was 10.7% (inactive).

Question: How did the growth turn out when `C/C(=N\NC(=S)N1CC2CCC(CC2)C1)c1ccccn1` was run?
Answer: The growth was 15.1% (inactive).

Question: `CC(C)(C)CC(C)(C)c1ccc(OCCOCCSC(=N)N)cc1` was tested. Which growth did it give?
Answer: Its growth is 33.5% (inactive).

Question: How did the growth turn out when `CC1(O)CCCCCC1` was run?
Answer: Its growth is 103% (inactive).

Question: Which growth does the source give for `CC1=CC(=O)C=CC1(C)C(Cl)(Cl)Cl` (stereo not given) here?
Answer: Its growth is 97.3% (inactive).

Question: Which growth does the source give for `CCCCCCCCCCCC[n+]1ccc2ccccc2c1` here?
Answer: Its growth is 13% (inactive).

Question: How did the growth turn out when `CCCCCCCCCCCCCCCc1ccc(C(=O)C[n+]2ccccc2)cc1` was run?
Answer: The growth was -49.3% (active).
